Hits are enriched below; roughly 2.5% of the tested compounds scored in any of these assays.
MLL AF4-AF9 inh – inhibitors of human MLL-AF4/AF9 interaction. inhibition, % at 10 µM. AlphaScreen, biotin-AF4 peptide binding to FLAG-AF9. P42568. 350,000 tested, 0.47% active;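 active = every replicate reaching a set inhibition limit, whatever the replicate mean, cut at about 25% in these data; inconclusive = mean inhibition reaches that limit but some replicates miss it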
rRNA inh HTS – inhibits bacterial ribosomal RNA function over humanized ribosomes | GFP signal change (wild-type ribosome), % (no concentration beside the values) | 350,000 tested, 1.6% active | E. coli WT GFP vs humanized-ribosome RFP mutants, fluorescence, 24 h; stronger effect = lower value; DMSO median 0, no signal -100;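 active = significant combined selectivity score with lowered wild-type GFP, culture density cut under 30%, mutant RFP and density less affected; inactive = any of these conditions unmet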
Casp6 inh – inhibitors of human caspase-6 | P55212 | purified caspase-6, Z-VEID-R110 cleavage fluorescence | inhibition, % at 12.5 µM | 350,000 tested, 0.53% active;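 active = mean inhibition across replicates at least about 35%, with every replicate also reaching that limit, limit read from the data; inconclusive = only one of the two criteria met; inactive = neither criterion met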
Target sequence (P55212 24-179 limits assumed): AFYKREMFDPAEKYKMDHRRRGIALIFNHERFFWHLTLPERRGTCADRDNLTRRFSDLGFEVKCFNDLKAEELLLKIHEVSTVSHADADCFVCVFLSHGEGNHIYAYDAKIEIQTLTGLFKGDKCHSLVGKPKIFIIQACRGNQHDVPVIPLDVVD
Target sequence (P55212 194-293 limits assumed): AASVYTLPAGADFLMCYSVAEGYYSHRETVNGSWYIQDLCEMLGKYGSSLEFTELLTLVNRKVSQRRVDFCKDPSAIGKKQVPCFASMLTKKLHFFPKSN
RAD52 anneal inh – blocks human RAD52 DNA annealing; recombinant RAD52 DNA annealing, FRET fluorescence; inhibition, % at 18.7 µM; P43351; 360,000 tested, 0.46% active;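 active = every replicate showing at least 50% inhibition; inconclusive = mean inhibition at least 50% but not in every replicate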
NSD2 inh – blocks human histone methyltransferase NSD2 | 310,000 tested, 0.54% active | AID 743445 | NSD2 peptide methylation, AlphaScreen, 120 min | inhibition, % at 12.5 µM | O96028; in the data active = inhibition above about 50%
AID977621 – wild-type E. coli growth inhibition versus H69 humanized strain – H69 mutant RFP, wild-type GFP, cherry-pick, dose response; shares compounds with rRNA inh HTS; activity change, negative = inhibition at 50 µM; 1,900 tested, under 10 active; fluorescence, 24 h;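 active = Wild-type ribosome reporter drop at least double the humanized mutant ribosome reporter drop, growth loss under a set limit; inconclusive = no clear call, values can overlap the other calls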;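 also: wild-type GFP and H69 mutant RFP strains grown together 50/50 in each well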
AID977628 – E. coli growth inhibition, wild-type GFP versus h24 humanized RFP strain, dose response, h24 mutant RFP vs wild-type GFP, cherry-pick. shares compounds with rRNA inh HTS. E. coli WT GFP strain growth, fluorescence, 24 h. activity change, negative = inhibition at 50 µM. 1,900 tested, under 10 active;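 active = compound lowering the normal-ribosome reporter at least twice as much as the humanized-ribosome reporter, growth loss under a set limit; inconclusive = no clear call, values can overlap the other calls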;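 also: wild-type GFP and h24 humanized RFP strains co-cultured 1 to 1 per well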
Numbers stand for hits; . = inactive; ? = inconclusive; / = not tested or not shown; ! = repeats disagree.

SMILES	MLL AF4-AF9 inh	rRNA inh HTS	Casp6 inh	RAD52 anneal inh	NSD2 inh	AID977621	AID977628
Cc1cc(C(=O)Nc2ccc3ccccc3c2)c(C)o1	.	-22	.	.	.	.	.
O=S(=O)(Nc1ccc(-n2cnnn2)cc1)c1ccccc1F	.	.	.	.	.	/	/
Clc1cncc(Cl)c1N/N=C/c1ccncc1	.	.	.	.	.	/	/
NC(=O)C1CCN(c2cc(Cl)ccc2[N+](=O)[O-])CC1	.	-22.1	.	.	.	.	/
C[C@@H]1CN([C@@H](C)CO)C(=O)CCCn2nncc2CO[C@H]1CN(C)C(=O)Nc1cccc(C(F)(F)F)c1	.	-17	.	.	/	/	?
COc1cc(C2CC(=O)Oc3ccc(C(C)(C)C)cc32)cc(OC)c1OC (centres undefined)	.	.	.	.	/	/	/
Cc1ccccc1-n1c(C)cc(/C=N/Nc2ccc([N+](=O)[O-])cn2)c1C	/	/	/	/	.	/	/
C[C@@H]1CN([C@@H](C)CO)C(=O)c2c(c3ccccc3n2C)-c2ccccc2CO[C@@H]1CN(C)C(=O)Nc1ccc(F)cc1	.	.	.	.	/	/	/
COc1cccc(CNC(=O)CCSCc2ccccc2F)c1	.	-29	.	.	.	.	/
O=S(=O)(c1ccc(F)cc1)N1CC[C@H]2[C@H](CO)Nc3ccc(Br)cc3[C@H]21	.	.	.	.	/	/	/
Cc1noc(C)c1S(=O)(=O)Nc1ccc2c(c1)CC(=O)N([C@H](C)CO)C[C@@H](C)[C@@H](CN(C)Cc1ccc(C(=O)Nc3ccccc3N)cc1)O2	.	.	.	.	/	/	/
N#Cc1nc(Cc2ccccc2)oc1N1CCCC1	.	-23	.	.	.	/	?
CCC(Cc1ccccc1)NC(=O)/C=C/c1ccco1 (centres undefined)	.	.	.	.	.	/	/
CC1Cc2ccccc2N1C(=O)COc1ccc2c(c1)OCO2 (centres undefined)	.	-22.4	.	.	.	/	.
C[C@@H]1CCCCO[C@H](CN(C)C)[C@@H](C)CN([C@H](C)CO)C(=O)c2cc(NC(=O)Nc3cccc4ccccc34)ccc2O1	.	.	.	.	/	.	?
CCOC(=O)c1cc(C)nc(N2CCCCC2)c1C#N	/	-21	.	.	.	.	/
CC(C)(C)c1ccc(-c2noc(CCC(=O)NCc3ccco3)n2)cc1	.	-24	.	.	/	.	?
C[C@@H]1CN([C@H](C)CO)C(=O)c2cccc(NC(=O)Nc3ccc4c(c3)OCO4)c2O[C@@H]1CN(C)C(=O)Nc1ccc2c(c1)OCO2	.	-19	.	.	/	.	?
COc1ccc(CN2C(=O)CC(Cc3cc(C)cc(C)c3)C2=O)cc1OC (centres undefined)	.	-20	.	.	.	.	/
CN1CCN(C(=O)C[C@H]2CC[C@@H]3[C@@H](COc4ccc(NC(=O)c5cscn5)cc4C(=O)N3C)O2)CC1	.	.	.	.	/	/	/
Cc1ccoc1C(=O)Nc1ccc2ccccc2c1	.	-20	.	.	.	.	/
COc1ccccc1OCCCN1CCC(C(O)(c2ccccc2)c2ccccc2)CC1	.	.	.	.	/	/	/
CC(OC(=O)CCc1nc2ccccc2c(=O)[nH]1)C(=O)c1ccc(Br)cc1 (centres undefined)	.	-24	.	.	.	/	?
O=C(Nc1ncccn1)c1ccc([N+](=O)[O-])o1	.	-18	.	.	.	.	?
O=C1/C(=C/c2ccncc2)Cc2ccccc21	.	.	.	.	/	/	/
SMILES	MLL AF4-AF9 inh	rRNA inh HTS	Casp6 inh	RAD52 anneal inh	NSD2 inh	AID977621	AID977628
COc1ccc2c(c1)c(=O)oc1c(C)c(OCc3ccc(C(=O)O)cc3)ccc12	/	.	.	.	.	/	/
CN(C)CC(=O)Nc1ccc2c(c1)[C@H]1C[C@@H](CC(=O)NCc3cccnc3)O[C@@H](CO)[C@H]1O2	.	.	.	.	/	/	/
COc1ccccc1CNC(=O)CN1C(=O)NC(c2ccccc2)(c2ccccc2)C1=O	.	-16.4	.	.	.	.	/
COC(=O)c1ccc2nc(-c3cccc(Br)c3)c(Cc3ccsc3)n2c1	.	-34	.	.	/	?	/
COc1ccccc1NC(=O)N1CC(=O)N2[C@H](CO)[C@@H](c3ccc(C#CCC(C)C)cc3)[C@H]2C1	/	.	/	/	/	/	/
Brc1ccc(-c2nc3c4ccccc4ccn3c2Cc2ccccc2)cc1	.	-22	.	.	/	.	.
COc1ccc(C(=O)NCc2c(C)oc(C)c2C(=O)O)cc1	.	.	.	.	.	/	/
C[C@@H]1CN([C@H](C)CO)C(=O)Cc2cc(NS(=O)(=O)c3ccccc3)ccc2O[C@@H]1CN(C)C(=O)Nc1ccc2c(c1)OCO2	/	.	/	/	/	/	/
C[C@@H]1CN([C@@H](C)CO)C(=O)c2cc(NC(=O)Nc3cccc4ccccc34)ccc2O[C@@H](C)CCCCO[C@H]1CN(C)C	.	.	.	.	/	.	.
O=[N+]([O-])c1cncc([N+](=O)[O-])c1Nc1cccc(O)c1	.	-26	.	.	.	/	.
N#C/C(=C/c1cccc(O)c1)C(=O)NCc1ccc(Cl)cc1	.	.	.	.	.	/	/
CCc1nnc(NS(=O)(=O)c2ccc(NC(=O)c3cccc(Cl)c3)cc2)s1	.	-17	.	.	.	?	?
CN(C)CCNC(=O)/C(=C/c1ccc(-c2ccc(Cl)cc2)o1)NC(=O)c1ccccc1	/	/	/	/	.	/	/
CN(c1ccccc1)S(=O)(=O)c1cccc(NC(=O)c2ccncc2)c1	.	.	.	.	.	/	/
C[C@@H]1CCCCO[C@H](CN(C)C)[C@H](C)CN([C@@H](C)CO)C(=O)c2cc(NC(=O)Nc3cccc4ccccc34)ccc2O1	.	-36	.	.	/	.	.
COc1ccc2c3c([nH]c2c1)[C@H](CO)N(C(=O)Nc1ccc(F)cc1)CC31CN(Cc2nccs2)C1	.	.	.	.	/	/	/
Cc1noc(C)c1NC(=O)Nc1ccc2c(c1)C(=O)N([C@H](C)CO)C[C@H](C)[C@H](CN(C)C(=O)Nc1ccc3c(c1)OCO3)OCCCC[C@@H](C)O2	.	.	.	.	/	.	?
O=C1CCCN1CCCNc1ncnc2c1[nH]c1ccc(Cl)cc12	/	-23	.	.	.	.	/
Cc1cc(C(N)=O)nn1-c1c(Cl)cc(Cl)cc1Cl	.	-31	.	.	.	.	/
